Inconclusive results are not listed. Calls of active or inactive are those of the source. Unless noted, calls follow the shape of the full dose curve.
Key:
[1] = qHTS assay to identify small molecule agonists of the vitamin D receptor (VDR) signaling pathway - cell viability counter screen (AID 743224; active = well fitted curve in the direction sought with a large enough effect in the repeat runs; an effect the other way counts as inactive or inconclusive; also: series mostly up to about 63 µM; % is scaled to controls: 0 for no effect and ±100 for the full control effect; nearly all actives have a fitted effect of over 50% in size)
Outline: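 Cells: VDR-bla, 2,000/well, settled 4 h. Treatment: compounds in DMSO, 16 h, 37C/5% CO2. Readout: CellTiter-Glo luminescence after 30 min RT.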

[2] = qHTS assay to identify small molecule agonists of the NFkB signaling pathway (AID 1159509; active = well fitted curve in the direction sought with a large enough effect in the signal ratio in the repeat runs, not every such curve was filed as active; the % refers to the signal ratio; also: series mostly up to about 61 µM; % is scaled to controls: 0 for no effect and ±100 for the full control effect)
Outline: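 Agonist activity was read as beta-lactamase-driven FRET change (460 and 530 nm emission, 405 nm excitation) following 1.5 hr substrate loading at room temperature. Beforehand, ME-180 NFkB-bla reporter cells were treated with compounds for 5 hr at 37 C.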

[3] = qHTS assay to identify small molecule agonists of the NFkB signaling pathway - cell viability counter screen (AID 1159515); also: series mostly up to about 61 µM; % is scaled to controls: 0 for no effect and ±100 for the full control effect; nearly all actives have a fitted effect of over 55% in size
Outline: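 Cells are seeded (2,000 NFkB-bla ME-180 per well), rested overnight, and dosed with DMSO-dissolved compounds for 5 hr at 37 C. Viability is then read by CellTiter-Glo luminescence after 30 min at room temperature.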

[4] = qHTS assay to identify small molecule agonists of the endoplasmic reticulum stress response signaling pathway - cell viability counter screen (AID 1159517);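 also: HeLa cells carrying an ER stress response element beta-lactamase reporter; series mostly up to about 61 µM; % is scaled to controls: 0 for no effect and ±100 for the full control effect; nearly all actives have a fitted effect of over 50% in size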
Outline: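 In parallel with the ESRE reporter read, cytotoxicity was scored by CellTiter-Glo luminescence (30 min, room temperature) on HeLa ESRE-bla cells dosed for 5 hr.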

[5] = qHTS assay to identify small molecule antagonists of the retinoid-related orphan receptor gamma (ROR-gamma) signaling pathway - cell viability counter screen (AID 1159520; active = well fitted curve in the direction sought with a large enough effect in the repeat runs; an effect the other way counts as inactive or inconclusive; also: % is scaled to controls: 0 for no effect and ±100 for the full control effect; nearly all actives have a fitted effect of over 50% in size)
Outline: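 Tet-on ROR gamma CHO cells were given compounds for 2 hr, then doxycycline hyclate at 1 uM final, and incubated 16 hr at 37 C. Viability was measured as ATP content by CellTiter-Glo luminescence.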

[6] = molecular target: Nuclear receptor ROR-gamma (Homo sapiens) (UniProt P51449); assay: qHTS assay to identify small molecule antagonists of the retinoid-related orphan receptor gamma (ROR-gamma) signaling pathway (AID 1159521; active = well fitted curve in the direction sought with a large enough effect in the repeat runs; an effect the other way counts as inactive or inconclusive; also: top concentration of the series differs between compounds; % is scaled to controls: 0 for no effect and ±100 for the full control effect; nearly all actives have a fitted effect of over 50% in size)
Outline: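 Antagonist read-out: drop in luminescence (ONE-Glo) from an RORE-LUC reporter in CHO cells with doxycycline-inducible ROR-gamma; 2 hr compound pretreatment, 1 uM doxycycline, 16 hr incubation at 37 C.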

[7] = qHTS assay to identify small molecule agonists of the AP-1 signaling pathway - cell viability counter screen (AID 1159525); also: nearly all actives have a fitted effect of over 55% in size
Outline: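 Same-well cytotoxicity counter screen of the Tox21 10K library in ME-180 cells. The readout is ATP-dependent luminescence after 5 h compound treatment. Data are normalised to DMSO and tetra n-octyl ammonium bromide controls.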

[8] = qHTS assay to identify small molecule agonists of the AP-1 signaling pathway (AID 1159526); also: % is scaled to controls: 0 for no effect and ±100 for the full control effect
[9] = qHTS assay to identify small molecule agonists of the endoplasmic reticulum stress response signaling pathway (AID 1159516; active = well fitted activation curve with a large enough effect in the signal ratio in the repeat runs, not every such curve was filed as active; the % refers to the signal ratio; also: % is scaled to controls: 0 for no effect and ±100 for the full control effect)
Outline: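 Cells are seeded at 1,500 per well and incubated overnight. Compounds in DMSO are added for 5 hr at 37 C, then beta-lactamase FRET substrate for 2 hr at room temperature, and fluorescence at 460 and 530 nm is measured.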

[10] = qHTS assay to identify small molecule antagonists of the vitamin D receptor (VDR) signaling pathway - cell viability counter screen (AID 743225; active = well fitted curve in the direction sought with a large enough effect in the repeat runs; an effect the other way counts as inactive or inconclusive)
Outline: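 Cytotoxicity counter screen read by CellTiter-Glo luminescence (30 min, room temperature) in the same wells as the VDR-bla antagonist readout. HEK 293T VDR-UAS-bla cells had 16 h at 37C with compound and 3 nM (final) 1-alpha,25-dihydroxyvitamin D3, then 2 h with FRET substrate.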

COCCOCCOCCOCCO
inactive: Potency [1] | outcome [2] | outcome [3] | Potency [4] | outcome [5] | outcome [6] | outcome [7] | outcome [8]

CC(C)CCCC(C)(C)O
inactive: Potency [1] | outcome [2] | outcome [3] | outcome [9] | outcome [6] | outcome [7] | outcome [8]

C[C@@H](Oc1ccc(CNC(=O)c2cccnc2Oc2ccc3c(c2)OCO3)c(F)c1)C(=O)O
inactive: Potency [1] | outcome [10] | outcome [2] | outcome [3] | outcome [9] | outcome [5] | outcome [6] | outcome [7] | outcome [8]

CCCCCCOc1ccccc1C(N)=O
inactive: Potency [1] | outcome [10] | outcome [2] | outcome [3] | outcome [9] | outcome [6] | outcome [7] | outcome [8]

C[C@@H]1O[C@@H](O[C@@H]2[C@@H](O)[C@H](OCCc3ccc(O)c(O)c3)O[C@H](CO[C@@H]3O[C@H](CO)[C@@H](O)[C@H](O)[C@H]3O)[C@H]2OC(=O)/C=C/c2ccc(O)c(O)c2)[C@H](O)[C@H](O)[C@H]1O
inactive: outcome [10] | outcome [2] | outcome [3] | outcome [9] | outcome [5] | outcome [7] | outcome [8]

COc1cc(NS(=O)(=O)c2ccc(N)cc2)nc(OC)n1
inactive: outcome [10] | outcome [2] | outcome [3] | outcome [9] | outcome [5] | outcome [6] | outcome [7] | outcome [8]

COc1ccc(S(=O)(=O)N2c3ccc(Cl)cc3[C@@](O)(c3ccccc3Cl)[C@H]2C(=O)N2CCC[C@@H]2C(N)=O)cc1OC
inactive: Potency [1] | outcome [10] | outcome [2] | outcome [3] | outcome [9] | outcome [5] | outcome [6] | outcome [7] | outcome [8]

CC1=C(C(=O)O)N2C(=O)[C@@H](NC(=O)[C@H](N)c3ccc(O)cc3)[C@H]2SC1
inactive: Potency [1] | outcome [10] | outcome [2] | outcome [3] | outcome [9] | outcome [5] | outcome [6] | outcome [7] | outcome [8]

C[C@H](N)[C@H](O)c1cccc(O)c1
inactive: outcome [10] | outcome [2] | outcome [3] | outcome [9] | Potency [4] | outcome [7] | outcome [8]

C[C@@H](O)[C@H]1C(=O)N2C(C(=O)O)=C(SCCN=CN)C[C@H]12
inactive: outcome [2] | outcome [3] | Potency [4] | outcome [5] | outcome [6] | outcome [7] | outcome [8]

Cc1cc(NC(=O)C2=C(O)c3ccccc3S(=O)(=O)N2C)no1
inactive: outcome [10] | outcome [2] | outcome [3] | outcome [9] | outcome [5] | outcome [6] | outcome [7] | outcome [8]

Cc1[nH]cnc1-c1ccc(Cl)cc1
inactive: Potency [1] | outcome [10] | outcome [2] | outcome [3] | outcome [9] | outcome [5] | outcome [6] | outcome [7] | outcome [8]

O=S(=O)(O)CCN1CCN(CCO)CC1
inactive: Potency [1] | outcome [10] | outcome [2] | outcome [3] | outcome [9] | outcome [5] | outcome [7] | outcome [8]

O=C(OCC(O)CO)c1ccccc1Nc1ccnc2c(C(F)(F)F)cccc12 (stereo unspecified)
inactive: Potency [1] | outcome [2] | outcome [3] | Potency [4] | outcome [5] | outcome [6] | outcome [7] | outcome [8]

N[C@@H](COP(=O)(O)O)C(=O)O
inactive: outcome [10] | outcome [2] | outcome [3] | outcome [9] | activity, negative = cytotoxicity [5] -0.691% [at 19 µM] | activity change, negative = inhibition [6] -15% [at 19 µM] | viability change, negative = cytotoxic [7] 11.4% [at 15.8 µM] | activation [8] -0.856% [at 15.8 µM]

C=CC(OCC)OCC
inactive: Potency [1] | outcome [10] | outcome [2] | outcome [3] | Potency [4] | outcome [5] | outcome [7] | outcome [8]

CCC(C=O)CC
inactive: Potency [1] | outcome [2] | outcome [3] | Potency [4] | outcome [5] | outcome [7] | outcome [8]

CC(C)(C)c1n[nH]c(=S)n(N)c1=O
inactive: Potency [1] | outcome [10] | outcome [2] | outcome [3] | Potency [4] | outcome [6] | outcome [7] | outcome [8]

CC(CO)c1ccccc1 (stereo unspecified)
inactive: Potency [1] | outcome [10] | outcome [2] | outcome [3] | outcome [5] | outcome [6] | outcome [7] | outcome [8]

N[C@@H](CCC(=O)Nc1ccc([N+](=O)[O-])cc1)C(=O)O
inactive: outcome [10] | outcome [2] | outcome [3] | Potency [4] | outcome [5] | outcome [7] | outcome [8]

CC(C)OC(=O)CCCCC(=O)OC(C)C
inactive: Potency [1] | outcome [10] | outcome [2] | outcome [3] | Potency [4] | outcome [7] | outcome [8]

Cc1cc(C(C)(C)C)c(O)c(C)c1CC1=NCCN1
inactive: Potency [1] | outcome [10] | outcome [2] | outcome [3] | Potency [4] | outcome [5] | outcome [6] | outcome [7] | outcome [8]

CCC(C)(CCC(C)C)C(=O)O (stereo unspecified)
inactive: Potency [1] | outcome [10] | outcome [2] | outcome [3] | outcome [5] | outcome [6] | outcome [7] | outcome [8]

C=C(C)C(=O)OCCNC(C)(C)C
inactive: Potency [1] | outcome [10] | outcome [2] | outcome [3] | Potency [4] | outcome [5] | outcome [6] | outcome [7] | outcome [8]

CC[C@H](C)C(=O)O[C@H]1C[C@H](O)C=C2C=C[C@H](C)[C@H](CC[C@@H](O)C[C@@H](O)CC(=O)O)[C@H]21
inactive: outcome [10] | outcome [2] | outcome [3] | outcome [6] | outcome [7] | outcome [8]

NS(=O)(=O)c1ccc(NC(=O)CCC(=O)O)cc1
inactive: Potency [1] | outcome [10] | outcome [2] | outcome [3] | Potency [4] | outcome [5] | outcome [6] | outcome [7] | outcome [8]

CC(C)=O
inactive: outcome [2] | outcome [3] | outcome [6] | outcome [7] | outcome [8]
